Screens deposited in PubChem BioAssay by National Center for Advancing Translational Sciences (NCATS).
Pf Dd2 inh: blocks in vitro growth of P. falciparum Dd2; P. falciparum Dd2 growth, SYBR Green, 72 h; Potency, µM (doses to about 28.9 µM), without a hit: at the top dose activity, negative = inhibition, actives largely listed as inhibitors; 120,000 compounds, 4.3% hits; active means well fitted inhibition curve with a large enough effect;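 further: plate controls were DMSO vehicle for no effect and reference drug for full effect; nearly all actives have a fitted effect of over 65% in size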
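Readout: SYBR Green fluorescence, 485 nm excitation, 535 nm emission, after ~16 h lysis at 37C. Before that, Dd2-infected red cells (2.5% hematocrit) grew 72 h with compound, 29 uM top final concentration.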
Numbers without * were called inactive; i = inactive; ! = not active in a repeat; [ ] = remark or other dose. The sample as a whole holds a higher share of hits than the screen did. Potency means the concentration at half of the fitted maximal effect.

SMILES	Pf Dd2 inh
COCCn1cc(CN2CCN(c3cccc(OC)c3)CC2)ccc1=O	7%
COCCN1CCOC2(CCN([S+](=O)([O-])c3ccc(F)cc3F)CC2)C1=O	i
O=C(O)Cn1ccc2cc(OCC3CCN(C(=O)Cc4ccccc4)CC3)cnc21	i
CCCNc1cc(N2CCC(CCC(=O)N(C)CCc3ccncc3)CC2)ncn1	-35%
CN1CC(=O)N(c2cccnc2)Cc2c(NCC3CCCCC3)ncnc21	-13%
CCOc1ccc(C(=O)NCC(c2ccc3c(c2)OCO3)N2CCOCC2)cc1 (configuration not stated)	9%[0.594 µM]
Cc1sc2c(c1C)c(=O)n(Cc1ccccc1)c(=O)n2Cc1ccc(F)cc1	46%
COc1ccc(CNCC2(COc3cccnc3)C[C@@H](O)[C@@H](O)C2)cc1 (some centres not stated)	-17%[44.1 µM]
Cc1ccc(OCC(=O)Nc2c(C(=O)c3ccccc3)oc3ccccc23)cc1C	31%
CN1Cc2ccccc2NC(=O)C12CCNC2 (configuration not stated)	10%[44.1 µM]
Cc1ccc(N2CC(c3noc(-c4ccc(F)cc4)n3)CC2=O)cc1 (configuration not stated)	16%
CCOC(=O)C1(Cc2ccccc2C(F)(F)F)CCN(C(C)Cc2cccc(C)n2)CC1 (configuration not stated)	13µM*
COc1cccc(-c2ccc(S(=O)(=O)N3CCSCC3)cc2)n1	-25%
N#Cc1ccc(CC(=O)N2CC(CNC(=O)c3cccnc3)C3(C2)CN(c2ccccc2)C3)cc1 (configuration not stated)	i
Cc1cc2nc(CO[C@H]3CN(C)C[C@H]3F)[nH]c2cc1C	i
COc1ccc(Nc2cnc3ccc(-c4ccccc4)nn23)cc1	5.6µM*
COC[C@@H]1CNC[C@H]1c1ccccn1	-18%
Cc1ccc(C)c(CN2C(=O)c3ccccc3S(=O)(=O)c3ccc(C(=O)NCCCN4CCCC(C)C4)cc32)c1 (configuration not stated)	4µM*
COc1ccc(C(=O)N2CCC(N3C(=O)C(OC)C34CCOCC4)CC2)cc1 (configuration not stated)	-9%
CN(C(=O)CC(c1ccccc1)c1ccc(Cl)cc1)C1CCOCC1 (configuration not stated)	i
COc1ccc2[nH]c3c(c2c1)CCNC31CCN(C(=O)Cc2cccc(F)c2)CC1	7.1µM*
COc1ccc(CN2C=C(C(=O)OCc3noc(-c4ccccc4)n3)C(C)=NS2(=O)=O)cc1	22%
CNC(=O)[C@H]1C[C@H](Oc2ccccc2)CN1C(=O)CCc1ccc(OC)cc1	-14%
O=C(c1ccccc1)N1CCN(C(=O)c2nnn3c2COC(c2ccccc2)C3)CC1 (configuration not stated)	i
CCCC1c2nccn2CCCN1C(=O)c1cccn1C (configuration not stated)	29%
SMILES	Pf Dd2 inh
CCN(CC1CCN(C2CCN(C)CC2)CC1)C(=O)c1ccc(-c2ccccc2)cc1	13µM*
Clc1ccccc1CSc1nc(NCCc2ccccc2)c2ccccc2n1	11µM*
COc1ccccc1CNC1(Cc2cc(CN3CCOCC3)on2)COC1	12%[44.1 µM]
O=C1N[C@@H]2CCN(S(=O)(=O)c3ccc(Cl)cc3)[C@@H]2C(=O)N1c1ccccc1	-23%[44.1 µM]
O=C(Nc1cc(F)c(F)c(F)c1)N1CCC(OC2CCN(Cc3ccccc3)CC2)CC1	i
CC(C)CN1C(=O)CCc2cc(NC(=O)c3ccc(N(C)C)cc3)ccc21	-25%
CCC(=O)C1=C(c2cccc([N+](=O)[O-])c2)N(C(=O)CC)n2c(nnc2-c2ccccc2)S1	1.1µM*
COCCCN1CC2(CCN(S(=O)(=O)c3cc(C)cc(C)c3)CC2)CC1=O	-4%
COc1ccc(NC(=O)C2=NO[C@@H]3CN(Cc4ccc(F)cc4)C[C@H]23)cc1	i
CCOc1ccccc1NC(=O)N1CC(C(=O)N(C)C)C2(CCOCC2)C1 (configuration not stated)	3%
COc1ccc2c(CNCc3ccco3)c(C(=O)O)n(Cc3ccccc3)c2c1	-8%
O=C(N1CCC(n2cc(-c3nc(-c4ccccc4)no3)nn2)CC1)C1(c2ccccc2)CC1	-4%
CC1=C[C@@H](CC#N)[C@H](C(C)C)C[C@H]1CC(=O)N1CCC(C)CC1	-4%[44.1 µM]
N#CC1CCN(C(=O)c2nc(-c3cccnc3)c3ccccn23)CC1	0%
Cc1noc([C@@H]2CN(S(=O)(=O)c3c(C)noc3C)C[C@H]2C(N)=O)n1	2%
O=C1NCC2(CCN(CC3CCCCC3)CC2)Oc2ccccc21	3%
Cc1ccccc1CC(=O)N1CCC2(CC1)NC(=O)N(c1cccc(F)c1)N2	-17%
Cc1ccc(C)c(N2CCN(C(=O)c3ccc4c(=O)n(CCc5ccccc5)c(=O)[nH]c4c3)CC2)c1	-24%
COC(=O)c1ccc2nc(CO[C@H]3CN(Cc4cccc(C#N)c4)C[C@H]3F)[nH]c2c1	-2%[44.1 µM]
COc1ccc(C2Cn3cnc(C(=O)N4CCC(C(=O)Nc5ccccc5OC)CC4)c3CO2)cc1 (configuration not stated)	10µM*
O=C(CC1CCCC1)N1CCN(Cc2ccc(=O)n(CC3CC3)c2)CC1	-9%
Cc1ccc(-c2cccc(CN)c2)c(C)c1	14µM*
COc1ccccc1CNC(=O)c1ccc(CSc2nc3ccncc3n2Cc2ccccc2C)cc1	7.1µM*
O=C1CCN(C(=O)C2(c3ccccc3)CC2)CCCC(C(=O)NCc2ccccc2)CCN1 (configuration not stated)	0.4µM*
COCC(=O)Nc1ccc(Cl)c(NC(=O)NC(C)Cn2cncn2)c1 (configuration not stated)	-1%
SMILES	Pf Dd2 inh
O=C(CN1C(=O)NC2(CCS(=O)(=O)CC2)C1=O)Nc1ccc(Br)cc1	6%
O=C(Cn1nc2n(c1=O)CCCC2)N1CCN(c2ccccc2F)CC1	-17%
COCC1CN(C(C)=O)CC12CCN(Cc1cc(OC)cc(OC)c1)CC2 (configuration not stated)	-22%
COc1cccc(CNC(=O)CN2C(=O)NC(c3ccc(C)cc3)C3=C2COC3=O)c1OC (configuration not stated)	i
CCCCN(C)C(=O)CC1CCN(c2ccnc(OC)n2)CC1	i
O=C(c1cccs1)N(Cc1cccnc1)c1nc2c(F)cc(F)cc2s1	i
CCOC(=O)c1ccc2c(c1)[C@@H]1C=CC[C@@H]1[C@H](c1cccc(OC)c1OC)N2	0.45µM*
Cc1ccc(NC(=O)CN2CCSc3ccc(S(=O)(=O)N4CCCC4)cc32)cc1	7.9µM*
Cc1ccc(NC(=O)CN2C(=O)CCSc3ccc(S(=O)(=O)N4CCCC4)cc32)cc1	i
COc1ccc(CN2CCCCC23Cc2ccccc2CNC3=O)cc1OC (configuration not stated)	-17%
O=c1cc(-c2ccncc2)oc2c(-c3ccccc3O)nccc12	1.8µM*
O=C([C@@H]1C[C@H](F)CN1C(=O)c1cccc(F)c1)N1CCCCC1	-20%
CNC(=O)[C@@H]1CN(S(=O)(=O)c2ccc(Cl)s2)C[C@H]1c1nc(C)no1	10%
